# Assay outcomes as filed in PubChem BioAssay.
# Hits are enriched below; roughly 21% of the tested compounds scored in any of these assays.
# Pf growth 96h: P. falciparum growth inhibition at 96 hours; 6.9% of 320,000 active; P. falciparum luciferase reporter growth, 96 h; Potency, µM (top dose mostly 28.7 µM), without a hit: at the highest dose activity change, negative = inhibition, usual class: inhibitors; AID 504834; further: potency means the concentration at half of the fitted maximal effect; on the % scale 0 is the no-effect control and ±100 the full control effect
#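 Compounds incubated with erythrocytes infected by luciferase-expressing P. falciparum (2% hematocrit, 0.05% parasitemia final) for 96 hours, 37 C in 5% CO2. Growth inhibition scored as decreased luciferase luminescence.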
# NS1 inh: influenza NS1 inhibition. Potency, µM (top dose mostly 46.1 µM), for the others: top-dose activity, positive = more growth. 0.4% of 270,000 active. AID 2326; calls by dose curve; further: potency means the concentration at half of the fitted maximal effect; actives are rising curves; nearly all actives have a fitted effect of over 50% in size
#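 Growth recovery, yeast-based: influenza A NS1 expressed in S. cerevisiae causes slow growth, and suppressors are detected by OD600. The parent strain without NS1 is used as positive control.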
# CHX counter: affects cycloheximide protein synthesis inhibition readout, counter-screen. 12% of 300,000 active. cell reporter, cycloheximide protein synthesis inhibition counterscreen. max response, %. AID 2314; in the data active means max response mostly above about 13%, no sharp cut-off; inactive means mostly below about 14%; further: read at 38.3 µM for the half of the compounds with a filed dose; 0% is about no effect
# Shiga toxin inh: Shiga toxin inhibition | Vero cells, Shiga toxin protein synthesis inhibition reporter | inhibition, % at 38.7 µM | 9.2% of 290,000 active; in the data active means inhibition mostly above about 28%, no sharp cut-off; inactive means mostly below about 43%; further: 0% is about no effect
# Pf growth 48h: P. falciparum growth inhibition at 48 hours (one generation); 5.9% of 310,000 active; Potency, µM (series often up to 28.7 µM), for inactives: top-dose activity change, negative = inhibition, most hits filed as inhibitors; AID 504832; P. falciparum luciferase growth in erythrocytes, 48 h; further: potency means the concentration at half of the fitted maximal effect; on the % scale 0 is the no-effect control and ±100 the full control effect
#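 Cell-based growth assay: transgenic P. falciparum expressing firefly luciferase, cultured in red cells within RPMI 1640 containing 0.5% w/v Albumax, 24 mM bicarbonate and gentamycin. A drop in luciferase activity indicates inhibition.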
# * = called active by the depositor; i = inactive; u = inconclusive; x = no result given; + = active, no number; [ ] = another dose, or the depositor's remark. Unless noted, the call rests on the fitted dose curve; in most records, active means well fitted inhibition curve with a large enough effect; inconclusive means small, poorly fitted or top-dose-only effect, or another doubt; inactive means no such curve, though single readings can be large or run the other way.
SMILES,Pf growth 96h,NS1 inh,CHX counter,Shiga toxin inh,Pf growth 48h
CC(=O)c1cccc(NC(=O)CN(C)S(=O)(=O)c2ccc3c(c2)CC(C)N3C(C)=O)c1 (stereo unspecified),-15%,4%,-6,11,-7%
CCc1ccccc1N(CC(=O)NC(C)C)C(=O)CCC(=O)Nc1nccs1,-1%,6%,-1,-8,u
COc1ccc(C(=O)COC(=O)CCn2nnc(-c3cccc(O)c3OC)n2)cc1,12µM*,-3%,-3,-5,-7%
COc1ccc(OCC(=O)Nc2ccccc2N2CCN(C)CC2)cc1,-3%,-5%,4,-13,-11%
Cc1cccc(Nc2nc3c(c(=O)n(C)c(=O)n3C)n2Cc2ccccc2)c1,x,4%,0,-5,-1%
CCN(CC)S(=O)(=O)c1ccc(NC(=O)c2cnccn2)cc1,-8%,9%,-1,-4,6%
CCC(CC)C(=O)N1CCCC(c2nc(-c3cccs3)no2)C1 (stereo unspecified),x,5%,17,61*,24%
CN(C)c1ccc(/C=C(\NC(=O)c2ccccc2)C(=O)NCCN2CCOCC2)cc1,9.3µM*,-3%,-5,-7,10%
CCn1cc(C(=O)N[C@H](C)c2ccccc2)c(=O)c2cc(F)c(N3CCN(C)CC3)cc21,12µM*,2%,-3,-9,x
CCN(C(=O)CN1CCN(c2cccc(C(F)(F)F)c2)CC1)c1c(N)n(Cc2ccccc2)c(=O)[nH]c1=O,-27%,-4%,11,16,0%
O=C(Nc1cc2c3c(c1)CC(=O)N3CCC2)c1ccc(F)cc1,17%,x,x,x,-10%
COc1ccccc1OCC(=O)Nc1ccc2c(c1)C(=O)N(CC1CCCO1)C2=O (stereo unspecified),42%,-12%,1,24,-17%
CCC(=O)N1CCc2cc(Br)cc(S(=O)(=O)N3CCCCCC3)c21,u,-32%,1,11,2.9µM*
CC(C)Oc1ccc(S(=O)(=O)N2CCCCC2)cc1NC(=O)C1CSC2(C)CCC(=O)N12 (stereo unspecified),u,x,x,x,12µM*
CC(N=C1NS(=O)(=O)c2ccccc21)C(=O)OCC(=O)N(C)C1CCS(=O)(=O)C1 (stereo unspecified),18%,x,x,x,11%
OC(COc1ccc(OCC(O)CN2CCCCCC2)cc1)CN1CCCCCC1 (stereo unspecified),37%,-11%,-2,-6,u
Cc1cc2cc(CNC(=O)Nc3ccccc3)ccc2[nH]1,88%,x,28*,95*,156%
CC(=O)c1cccc(NC(=O)Nc2cccs2)c1,27%,9%,-1,-2,-12%
Cc1ccc(-n2c(C)cc(C(=O)CN3CCOCC3)c2C)cc1C,13%,x,21,32,-10%
CC[n+]1ccc(C)c2cc(SC(F)(F)F)ccc21,0%,x,-3,-4,u
CC(=O)c1ccc(NC(=O)C2CCC(C)(C(=O)O)C2(C)C)cc1 (stereo unspecified),u,3%,4,-13,13%
COC(=O)C1CCCN1S(=O)(=O)c1ccc2ccccc2c1 (stereo unspecified),x,3%,2,7,10µM*
CC(C)[C@@H](COc1ccccc1)N1CCN(Cc2ccccc2)CCC1=O,6.6µM*,-9%,3,-1,u
COc1cccc(NC(=O)CN(C)C(=O)CCCNC(=O)c2ccc(Cl)cc2)c1,6%,x,x,x,22%
Cc1ccc(/C=N/N=C/c2ccc(C)s2)s1,369%,-6%,71*,+,335%
SMILES,Pf growth 96h,NS1 inh,CHX counter,Shiga toxin inh,Pf growth 48h
COc1ccc(NC(=O)CCCn2c(=O)[nH]c3ccccc3c2=O)cc1,-1%,-1%,-3,-3,2.3µM*
CCOC(=O)CNc1cccc(C(F)(F)F)c1,70%,x,6,-2,21%
CC(C)CC(c1nnnn1CC1CCCO1)N1CCN(c2nc3ccccc3s2)CC1 (stereo unspecified),130%,-6%,-2,-19,u
C/C(CCc1ccco1)=N/NC(=O)CCC(=O)Nc1cccc(Cl)c1,24%,16%,9,-13,-8%
CC(C(=O)OCC(=O)c1cccc([N+](=O)[O-])c1)N1C(=O)C2C3CCC(C3)C2C1=O (stereo unspecified),u,11%,-3,-2,-4%
CC(=O)N1CCc2cc(S(=O)(=O)CCC(=O)Nc3ccc4c(c3)OCCO4)ccc21,u,4%,12*,27,10%
Cc1ccc2c(c1)N(C)/C(=C/c1cccc[n+]1CCO)S2,16%,-1%,-3,5,1.9µM*
O=C(Nc1ccccn1)C12CC3CC(CC(C3)C1)C2,x,-15%,6,11,13µM*
CCc1cccc(NC(=O)CN(C)S(=O)(=O)c2cccs2)c1,u,x,24*,71*,22%
Cc1ccccc1NC(=S)Nc1ccc2[nH]c(=O)[nH]c2c1,26%,4%,1,-9,-6%
CCN=C1SC(CC(=O)Nc2ccccc2)C(=O)N1CC (stereo unspecified),u,-4%,-2,-5,12%
O=C(C(c1ccccc1)c1ccccc1)N1CCCc2ccccc21,-110%,-9%,30*,119*,u
c1ccc(Oc2cc(-n3cccn3)ncn2)cc1,x,-3%,54*,74*,211%
O=C1/C(=C\Nc2ccc(OC(F)(F)F)cc2)CCN1c1ncccn1,x,8%,18,19,65%
CCc1cc(=O)oc2c(C)c(OCC(=O)NC3CC(C)(C)NC(C)(C)C3)ccc12,10µM*,1%,1,-8,u
COc1ccc(C(=O)c2ccc(OC)cc2OC)cc1,11%,-2%,7,24,1%
COc1ccccc1NC(=S)Nc1cccc2cnccc12,0%,-2%,-4,-3,5%
O=C(CCNC(=O)c1ccccc1Cl)NNC(=O)c1ccccc1O,2%,x,x,x,-2%
CCOC(=O)c1ccc(NC(=O)C(C)N2C(=O)c3ccccc3C2=O)cc1 (stereo unspecified),u,-34%,-1,49,12%
COC(=O)c1ccc(/C=C/c2c(-c3ccc(OC)cc3)oc3ccc(N4CCOCC4)cc23)cc1,3.7µM*,u,10,17,u
O=C(NNC(=O)[C@@H]1CCCC[C@@H]1C(=O)O)Nc1ccccc1,-26%,-8%,15*,65*,27%
CC(C)[N+](C)(C)CC(O)COc1cccc2ccccc12 (stereo unspecified),24%,x,x,x,6µM*
Cc1[nH]cnc1CSCc1ccc(F)cc1,u,-10%,49*,31*,-7%
CC(C)c1ccc(N2CC(C)(C)C2=O)cc1,5%,x,29*,74*,55%
O=C(Cc1cccc(NC(=O)C2CCN(C(=O)c3ccccc3)CC2)c1)Nc1cccc(C(=O)N2CCCC2)c1,-4%,x,x,x,u
SMILES,Pf growth 96h,NS1 inh,CHX counter,Shiga toxin inh,Pf growth 48h
Cn1cccc1C(=O)NCc1ccc(Cl)cc1,40%,-11%,11,-5,6%
C(=N\C(/N=C/c1ccco1)c1ccco1)/c1ccco1,x,1%,8,28,x
COC(=O)c1ccc(N(CC(=O)NC2CCCCC2)C(=O)CNC(=O)c2ccco2)cc1,-30%,-10%,-2,-5,5%
Cc1cc(C)c(COCc2cc(/C=N/O)c(C)cc2C)cc1/C=N/O,10µM*,-2%,-1,-4,x
C=CCn1c(C)cc(C(=O)CN2NS(=O)(=O)c3ccccc3C2=O)c1C,104%,-6%,33*,87*,92%
O=C(N/N=C/c1c[nH]c2ccccc12)C1COc2ccccc2O1 (stereo unspecified),10µM*,-6%,-4,-9,-4%
CNS(=O)(=O)c1ccc(NC(=O)c2csc(C)c2)cc1,u,5%,23*,36*,9%
COC(=O)/C(=N/Nc1cccc(C)c1)N1CCCc2ccccc21,0%,-24%,19*,43,-57%
